HCV inhibitor: inhibitors of hepatitis C virus infection. Huh7.5.1 HCVcc-Cre infection, luciferase reporter, 44 h. Potency, µM (top dose mostly 41.8 µM), without a hit: at the top dose activity change, negative = inhibition, most hits filed as inhibitors. actives 3.4% (n = 340,000); active means well fitted inhibition curve with a large enough effect; inconclusive means small, poorly fitted or top-dose-only effect, or another doubt; inactive means no such curve, though single readings can be large or run the other way
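Cells seeded at 1,000/well and cultured 4 h, then compounds added followed by HCVcc-Cre virus (~0.5 moi). After 44 h further culture, luciferase substrate was added, plates held 15 min at room temperature, and luminescence read for 15 sec.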
Vaccinia mCherry: inhibitors of vaccinia virus infection (mCherry reporter signal) | AID 720579 | Vaccinia virus mCherry reporter infection, fluorescence | Potency, µM (series often up to 36.5 µM), for the others: at the top dose activity change, negative = inhibition, most hits filed as inhibitors | actives 0.63% (n = 310,000); calls by dose curve; tested in A549 cells; further: nearly all actives have a fitted effect of over 35% in size
VACV Venus inh: vaccinia inhibition (Venus reporter); actives 0.46% (n = 330,000); Potency, µM (series often up to 36.5 µM), inactives show top-dose activity change, negative = inhibition, usual class: inhibitors; Vaccinia virus Venus reporter expression, fluorescence; calls by dose curve; tested in A549 cells; further: nearly all actives have a fitted effect of over 30% in size
Starred values were filed as active, the others as inactive; i = inactive; ? = inconclusive; nt = no result given; [ ] = another dose, or the depositor's remark. Sampled rows, rich in hits. Any-hit rate of the full collection: about 3.3%. On the % scale 0 is the no-effect control and ±100 the full control effect; potency means the concentration at half of the fitted maximal effect.

SMILES	HCV inhibitor	Vaccinia mCherry	VACV Venus inh
COc1ccc(C(=O)CSc2ccccc2C(=O)O)cc1	12%	i	-8%
CN(C(=O)COC(=O)/C=C/c1cccc([N+](=O)[O-])c1)C1CCS(=O)(=O)C1 (stereo not given)	-6%	1.8µM*	2.8µM*
COC(=O)c1ccc(NC(=O)CN2C(=O)CC(c3ccccc3)Sc3ccccc32)cc1 (stereo not given)	nt	1%	-4%
Cc1ncc2c(c1CNC(=O)c1cncs1)CCN(C(=O)c1ccc(C(C)(C)C)cc1)C2	nt	i	?
O=C(Nc1ccc(-c2nnc3n2CCCCC3)cc1)c1cc2ccccc2o1	6%	i	-4%
OCCNc1nc(-c2ccccc2)nc2ccccc12	7.9µM*	i	-12%
CN(Cc1ccccc1NS(=O)(=O)c1ccc2ccccc2c1)C1CCCCC1	6%	?	-20%
COc1ccc(CCNC(=O)CCn2c(=O)c3ccccc3n(CC(=O)Nc3cccc(C)c3)c2=O)cc1OC	nt	9%	12%
Cc1ccc(NC(=O)/C=C/c2ccccc2)c(Br)c1	nt	-7%	-3%
Cc1cc(C)nc(SCC(=O)Nc2ccnc3ccccc23)n1	1.8µM*	?	-10%
COc1ccc(CNC(=O)CN2C(=O)CSc3ccc(S(=O)(=O)N4CCC(C)CC4)cc32)cc1	nt	-20%	-15%
Cc1ccnc(NC(=O)CSc2ccc3c(c2)OCCO3)c1	?	-9%	-7%
CCOc1ccc(C(=O)c2cn(CC(=O)Nc3ccc4c(c3)OCCO4)c3ccc(OC)cc3c2=O)cc1	nt	-6%	-7%
CO[C@H]1[C@H](NC(=O)c2ccco2)c2ccccc2C12CCN(Cc1ccc3cccc(F)c3n1)CC2	nt	-12%	-6%
Cc1cccc(OCCCC(=O)N2CCCc3ccccc32)c1C	10µM*	nt	nt
COc1cc(CN2CCC3(CCC(CNC(=O)c4ccco4)O3)CC2)ccc1O (stereo not given)	nt	i	-5%
Cc1ccc(C)c(NC(=O)CN(C)C(=O)[C@@H](NC(N)=O)C(C)C)c1	4%	i	-23%
COCCNC(=O)c1cccc(OC2CCN(Cc3ccccc3C)CC2)c1	-10%	i	0%
CC(C)(C)NC(=O)C(c1ccc(O)cc1)N(C(=O)Cn1nnc(-c2ccc(F)cc2)n1)c1ccccc1F (stereo not given)	4.5µM*	nt	nt
Cc1ccc(N(CC(=O)NC2CCCCC2)S(=O)(=O)c2c(C)noc2C)cc1	7%	-11%	-18%
CCOC(=O)C1(CCOc2ccccc2)CCN(Cc2cc(OC)c3c(c2)OCO3)CC1	11µM*	-4%	-13%
Cc1cccn2c(=O)c(C(=O)NCCc3ccccc3)c(O)nc12	nt	-14%	-5%
CCC1CN(CCNC(=O)c2cn3cc(C)ccc3n2)Cc2cc(OC)ccc2O1 (stereo not given)	nt	-28%	-21%
O=C(c1ccccc1)N1CCN(C(=O)c2ccccc2)c2ccccc21	3.2µM*	-12%	-15%
Cc1cc(C)c(NC(=O)CSC2=Nc3ccccc3C3=NC(CC(=O)NCc4cccs4)C(=O)N23)c(C)c1 (stereo not given)	nt	7%	-4%
SMILES	HCV inhibitor	Vaccinia mCherry	VACV Venus inh
c1ccc2c(c1)OCC(CNc1ncnc3sccc13)O2 (stereo not given)	1µM*	?	-21%
CCOC(=O)c1cnc(SCC(=O)Nc2cc(OC)ccc2OC)nc1N	6.3µM*	-19%	?
COc1cc2nc(N3CCCN(C)CC3)nc(N3CCN(C)CC3)c2cc1OC	nt	-28%	?
O=C1C=C(c2ccc(C(=O)O)cc2)C[C@@H](c2ccc3c(c2)OCO3)C1	37%	i	-23%
CC(=O)Nc1cccc(OCCCNC(=O)c2ccc(F)cc2)c1	-1%	nt	nt
CCN1CCCC1CNCc1cc2c(OC)c(OC)c(OC)cc2nc1N(C)C (stereo not given)	nt	-8%	11%
Cc1ccc(SCCN2CCC(C(C)(C)C)CCC2=O)cc1 (stereo not given)	-1%	-3%	-21%
COCCCNc1nc(-c2ccc(Cl)cc2)nc2ccccc12	13µM*	-17%	-21%
CC(=O)N1CCOCC1c1cc(C(=O)Nc2ccccc2)no1 (stereo not given)	nt	-9%	-1%
COc1cccc(C2=CC(c3ccccc3O)NC(C)(C)N2)c1 (stereo not given)	nt	11%	-12%
O=C(NCCC1=CCCCC1)C1CCC(CNc2nc(=S)[nH]c3ccccc23)CC1 (stereo not given)	?	?	-6%
O=S(=O)(Cc1ccccc1)C(CCCc1ccccc1)S(=O)(=O)Cc1ccccc1	-21%	-21%	-14%
CC(C)c1cnc2c(c1SCC(=O)Nc1ccc(OC(F)(F)F)cc1)c(=O)n(C)c(=O)n2C	nt	-19%	-22%
Clc1ccc(CNc2ccc(N3CCN(Cc4ccccc4)CC3)cc2)cc1	10µM*	-1%	-16%
Cc1ccc(-c2cc(-c3ccccc3)cc(-c3ccccc3)[n+]2-c2ccccc2)cc1	6.3µM*	8.9µM*	10µM*
Nc1ccc(/C=C/c2ccc3cccnc3c2)cc1	nt	17%	-4%

Screens: PubChem BioAssay, National Center for Advancing Translational Sciences (NCATS)
